# Assay outcomes as filed in PubChem.
# The sample as a whole holds a higher share of hits than the screen did.
# JNK3 inh: JNK3 kinase activity inhibitors, primary screen, biochemical, human, purified enzyme; Mitogen-activated protein kinase 10 (Homo sapiens), P53779; HTS; inhibition, % at 8 µM; hit rate 0.61% among 60,000; in the data active = inhibition above about 17%
# Target sequence (P53779 whole entry, looked up): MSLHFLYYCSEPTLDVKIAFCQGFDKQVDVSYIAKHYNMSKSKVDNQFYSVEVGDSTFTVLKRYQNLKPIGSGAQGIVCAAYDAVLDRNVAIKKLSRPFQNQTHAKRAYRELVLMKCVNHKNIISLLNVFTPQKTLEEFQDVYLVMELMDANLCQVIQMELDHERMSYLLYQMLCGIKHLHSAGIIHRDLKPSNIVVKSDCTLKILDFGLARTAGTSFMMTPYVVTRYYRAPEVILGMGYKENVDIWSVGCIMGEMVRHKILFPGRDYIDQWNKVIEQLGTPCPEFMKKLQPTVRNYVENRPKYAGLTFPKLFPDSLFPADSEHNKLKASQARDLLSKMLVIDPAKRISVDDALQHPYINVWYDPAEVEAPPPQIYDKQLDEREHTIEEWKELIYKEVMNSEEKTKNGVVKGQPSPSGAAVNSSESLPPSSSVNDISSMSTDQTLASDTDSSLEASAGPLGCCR
# D1 mod: D1 CRE-luciferase signal change, two-sided – cell-based, HEK293 D1, dopamine EC30, D1 allosteric modulator project, primary screen; hit rate 5.9% among 58,000; dopamine EC30 potentiation; actives deviate in either direction; AID 641, 2007; D(1A) dopamine receptor (Homo sapiens), P21728; B-score at 10 µM;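 active = luminescence count or its row- and column-corrected plate score outside the 99.7% band of the plate's sample wells, on either side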
# DAT uptake mod: changed hDAT dopamine uptake under cocaine IC80, either direction, primary screen, cocaine antagonist project, cell-based, LLC-PK1 hDAT, [14C]-dopamine uptake, MLSMR; B-score at 10 µM; hit rate 1.3% among 110,000; AID 449768, 2010; LLC-PK1 hDAT cells, [14C]-dopamine uptake with cocaine IC80; actives deviate in either direction;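 active = Z score or B-score, a plate-position-corrected score, falls beyond the plate's 99.7% confidence bounds, in either direction; inactive = both scores lie inside the 99.7% bounds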
# ROCK2 inh: inhibitors of human ROCK2 kinase, primary screen, biochemical, high-throughput, luminescence; Rho-associated protein kinase 2 (Homo sapiens), O75116; purified ROCK2, Kinase-Glo ATP depletion luminescence; inhibition, % at 6 µM; hit rate 0.35% among 60,000; AID 604, 2007;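 active = inhibition above the screen-wide mean inhibition plus 3 SD, cut at about 18% in these data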
# PKA kinase inh: inhibitors of human PKA kinase activity, primary screen, biochemical, ATP-depletion luminescence, Kemptide substrate. inhibition, % at 6 µM. cAMP-dependent protein kinase catalytic subunit alpha (Homo sapiens), P17612. hit rate 0.1% among 65,000. PKA Kemptide phosphorylation, Kinase-Glo ATP luminescence;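 active = inhibition above the screen-wide mean inhibition plus 3 SD, cut at about 21% in these data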
# Hits are given with their value; 0 = inactive; - = no result shown.
SMILES,JNK3 inh,D1 mod,DAT uptake mod,ROCK2 inh,PKA kinase inh
CCOC(=O)N1CCN(c2ncnc3c2[nH]c2ccc(F)cc23)CC1,-,-,0,-,-
O=C(O)c1cccc(COc2ccc(CO)cc2Cl)c1,0,-7.1,0,0,0
O=S(=O)(c1ccc2c(c1)OCCO2)N(Cc1ccc(F)cc1)Cc1nnc(-c2cccs2)o1,0,0,0,0,0
COC(=O)CSc1ccc(C#N)c(SCC(=O)OC)c1,-,-,0,-,-
COc1ccccc1-c1c(C(F)(F)F)oc2cc(OC(=O)c3cccc([N+](=O)[O-])c3C)ccc2c1=O,-,-,0,-,-
Cc1nc2ccccc2c2oc(C(=O)NCC3COc4ccccc4O3)cc12 (configuration not stated),0,-3.52,0,0,0
CC1=NC(C(F)(F)F)(C(F)(F)F)C(C#N)=C(C)N1,0,0,-3.8,0,0
CC(=O)c1ccc(NC(=O)Nc2cccc(Cl)c2)cc1,-,-,-3.89,-,-
CCOc1ccc(C(=O)NCC2OCCc3ccccc32)cc1 (configuration not stated),-,-,0,-,-
COC(C/C=C/C(=O)[C@H](C)OCc1ccccc1)OC,-,-,0,-,-
CCCc1cc2c(=O)c(-c3ccc4c(c3)OCCO4)coc2cc1OC(=O)c1ccco1,-,-,0,-,-
Cc1cccc(N2CCN(C(=O)C3CCN(S(=O)(=O)c4cccc5cccnc45)CC3)CC2C)c1 (configuration not stated),0,-3.8,0,0,0
COc1c2ccoc2c(OC)c2oc(=O)ccc12,-,-,0,-,-
COc1ccc(NC(=O)c2cc(-c3ccc(C)o3)nc3ccccc23)cc1OC,0,-4.71,0,0,0
Cc1nnc2c3ccccc3c(-c3ccccc3)nn12,0,15,0,0,0
O=C(CCS(=O)(=O)c1ccc(Cl)cc1)N1CCN(S(=O)(=O)c2cccs2)CC1,0,0,-,0,0
COc1ccccc1Nc1ncccc1C(=O)NCc1ccccc1,-,-,0,-,-
Cc1cc2cc(C)c3nnc(SCC(=O)N4CCc5ccccc54)n3c2cc1C,-,-,0,-,-
COc1ccc(C)cc1-n1nnnc1SCc1csc(C)n1,0,0,-8.25,0,0
Cc1ccc(-c2nc(-c3ccccc3)no2)c(Cl)c1,0,-8.7,0,0,0
CC(Sc1nc(N2CCOCC2)nc(N2CCOCC2)n1)C(=O)Nc1ccccc1 (configuration not stated),-,0,0,-,0
Cc1c2c(n3c(nc4ccccc43)c1C#N)N(Cc1ccccn1)CC2,0,0,-,0,0
CC1=C(C)C(=O)NC(Nc2nc(C)c3cc(C)cc(C)c3n2)N1 (configuration not stated),0,-3.2,-,0,0
CN(C)c1ccc(Nc2nc(-c3cccnc3)cs2)cc1,0,-2.85,0,0,0
CC(C)OC(=O)c1c(N)sc2c1CCCC2,0,11,-,0,0
SMILES,JNK3 inh,D1 mod,DAT uptake mod,ROCK2 inh,PKA kinase inh
O=C(CCS(=O)(=O)c1cccc2nsnc12)NC1CCCCCC1,-,-,0,-,-
C=Cn1ccnc1P(=S)(c1ccc2c(c1)c1ccccc1n2CC)c1nccn1C=C,-,0,0,-,0
CCn1cc(C(=O)O)c(=O)c2cc(F)c(N3CCN(C(=O)Nc4ccccc4)CC3)cc21,0,-2.18,0,0,0
COc1ccc(-c2nnc(SCc3c(C)noc3C)n2N)cc1OC,-,-,0,-,-
Cc1cccc(NC(=O)c2cc(-c3ccco3)nc3ccccc23)n1,0,-3.7,0,0,0
CCc1cc2c(=O)c(-c3ccc4c(c3)OCCO4)coc2cc1OC(=O)c1ccco1,0,-2.9,0,0,0
CC(C)OC(=O)CSc1nnc(-c2ccco2)n1N,0,-3.12,-,0,0
O=S(=O)(c1ccc2ccccc2c1)N1CCC(c2nc(-c3ccncc3)no2)CC1,-,-,0,-,-
CCNc1nc(N2CCCCC2)nc(-n2nnc(C(=O)OCC)c2C)n1,0,0,2.8,0,0
COc1cc(NC(=O)c2ccc(COc3ccccc3Br)o2)cc(OC)c1OC,20.1,0,0,0,0
CN=C1CC(SC)=C1c1ccc(C)cc1,-,-,0,-,-
CSc1nc(NC(C)C)nc(N2CCOCC2)n1,0,18,0,0,0
CCOc1cc(C(=O)Nc2cc(C)ccn2)cc(OCC)c1OCC,0,0,3,0,0
CCCn1c(SCC(=O)N2CCCc3ccccc32)nc2c1c(=O)n(C)c(=O)n2C,0,4.2,-,0,0
COc1ccc(C)cc1-n1nnnc1SCc1cc(=O)n2cc(C)ccc2n1,0,-,0,0,0
